The whole screen tested about 390,000 compounds, of which about 910 (0.23%) were called active. Inconclusive results (about 5%) are left out. This is one part of a sample in which actives are shown more often than they occur. The call rests on the fitted dose curve; in most records, active means well fitted inhibition curve with a large enough effect; inconclusive means small, poorly fitted or top-dose-only effect; inactive means no such curve, though single readings can be large or run the other way.
Each compound was assayed against Ubiquitin carboxyl-terminal hydrolase 1 (Homo sapiens) (UniProt O94782) (assay: Inhibitors of USP1/UAF1: Primary Screen). Conditions: recombinant USP1/UAF1, Ub-Rhodamine cleavage fluorescence; series mostly up to 57.1 µM; activity change, negative = inhibition: at the top concentration.
From the text: Deubiquitinating enzymes (DUBs) are a class of enzymes that can cleave isopeptide bond formed between the C-terminal carboxylate of ubiquitin and a lysine side-chain amino group on the target protein. Among them, ubiquitin specific proteases (USPs) constitute the largest DUB family. Human USPs are emerging as promising targets for pharmacological intervention because of their connection to a number of human diseases, including prostate, colon and breast cancer (1, 2), pediatric acute lymphoblastic leukemia (3), and familial cylindromatosis (4). The advantage of inhibiting USPs lies in the potential specificity of therapeutic intervention that can lead to better efficacy and reduce nonspecific side effects. In a collaboration between the University of Delaware and the NIH Chemical Genomics Center, a high-throughput screen assay was developed to screen for USP1/UAF1 inhibitors. This miniaturized assay has a fluorescent read-out and is used to screen the NIH Molecular Libraries Small Molecule Repository (MLSMR) in order to identify a small molecule that inhibits USP1. NIH Chemical Genomics Center [NCGC] NIH Molecular Libraries Probe Centers Network [MLPCN] MLPCN Grant: DA030552 Assay Submitter (PI): Zhihao Zhuang, University of Delaware 1. Priolo, C., et al. (2006) The isopeptidase USP2a protects human prostate cancer from apoptosis. Cancer Res 66, 8625-8632 2. Popov, N., et al. (2007) The ubiquitin-specific protease USP28 is required for MYC stability. Nat Cell Biol 9, 765-774 3. De Pitta, C., et al. (2005) A leukemia-enriched cDNA microarray platform identifies new transcripts with relevance to the biology of pediatric acute lymphoblastic leukemia. Haematologica 90, 890-898 4. Kovalenko, A., et al. (2003) The tumour suppressor CYLD negatively regulates NF-kappaB signalling by deubiquitination. Nature 424, 801-805
3 microliters of reagents (buffer in columns 3 and 4 as negative control and 1nM USP1/UAF1 complex in columns 1, 2, and 5-48) are dispensed into Greiner black solid bottom 1536-well assay plates. Compounds are then transferred via Kalypsys pin tool equipped with 1536-pin array (10nl slotted pins, V&P Scientific, San Diego, CA). Following an incubation step of 15 min at room temperature, 1ul of Ub-Rho substrate (150nM final concentration) is added to initiate the reaction. The plates are immediately centrifuged at 1000 rpm for 15 seconds, and subsequently transferred to a ViewLux high-throughput CCD imager (PerkinElmer) wherein kinetic measurements of fluorescence are acquired using 480 nm excitation/540 nm emission filter set (6 reads every 60 seconds, see Table 1). All reagents are diluted in an assay buffer consisting of 50mM HEPES (pH 7.8), 0.5mM EDTA, 0.1 mg/ml BSA, 1mM TCEP, and 0.01% Tween-20.
Further: nearly all actives have a fitted effect of over 60% in size.
On the % scale 0 is the no-effect control and ±100 the full control effect; potency means the concentration at half of the fitted maximal effect.

Ubiquitin carboxyl-terminal hydrolase 1 (Homo sapiens), sequence (O94782 whole entry, looked up): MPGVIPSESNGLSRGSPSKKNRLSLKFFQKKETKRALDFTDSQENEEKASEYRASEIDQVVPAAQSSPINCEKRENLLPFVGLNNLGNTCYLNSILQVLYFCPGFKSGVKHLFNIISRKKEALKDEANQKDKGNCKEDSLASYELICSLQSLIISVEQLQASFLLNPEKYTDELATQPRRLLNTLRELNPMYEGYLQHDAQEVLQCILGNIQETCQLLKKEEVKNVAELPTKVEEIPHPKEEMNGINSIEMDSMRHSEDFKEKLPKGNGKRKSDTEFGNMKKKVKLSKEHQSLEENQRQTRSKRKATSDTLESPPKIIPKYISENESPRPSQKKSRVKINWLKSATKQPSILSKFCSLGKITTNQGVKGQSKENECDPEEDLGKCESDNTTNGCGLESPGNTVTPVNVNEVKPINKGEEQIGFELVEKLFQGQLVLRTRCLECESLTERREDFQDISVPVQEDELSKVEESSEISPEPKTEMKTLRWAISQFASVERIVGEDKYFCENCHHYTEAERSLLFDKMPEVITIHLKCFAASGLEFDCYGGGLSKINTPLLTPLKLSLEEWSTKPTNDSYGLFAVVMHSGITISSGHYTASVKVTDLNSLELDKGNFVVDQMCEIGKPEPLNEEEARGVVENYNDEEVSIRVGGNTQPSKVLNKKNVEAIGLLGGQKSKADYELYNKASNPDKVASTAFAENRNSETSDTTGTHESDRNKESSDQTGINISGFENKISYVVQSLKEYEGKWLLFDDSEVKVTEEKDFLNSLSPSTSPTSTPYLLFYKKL

Activity change, negative = inhibition, inactive:
O=C(CCOc1ccccc1)N(Cc1cccnc1)c1nc2ccc(Cl)cc2s1 -18.1%
Cc1oc2ncnc(N3CCOCC3)c2c1C(=O)NCCc1ccccc1 -11.6%
COc1ccc(NS(=O)(=O)c2ccc(N3CCOCC3)c(NC(=O)c3ccccc3Br)c2)cc1 -5.81%
CCCCOc1ccc(C(=O)N2CC(=O)Nc3ccc(Br)cc3C2c2ccc(F)cc2)cc1 (stereo unspecified) -19.8%
O=S(=O)(NCC(c1ccccc1)N1CCc2ccccc21)c1ccccc1 (stereo unspecified) -27.1%
Cc1ccc(-c2nc3cccc(C)n3c2Nc2ccc3c(c2)OCCO3)cc1 -11.9%
CCc1nc2cccnc2n1-c1ccc(CC(=O)Nc2c(C)cccc2C)cc1 16.9%
CCOc1ccc(CCNC(=O)c2ccc3c(c2)sc2nc(-c4ccc(F)cc4)cn23)cc1OCC 2.52%
CCc1ccc2oc(-c3ccc(NC(=O)c4cc5ccccc5o4)cc3)nc2c1 0.213%
CCOC(=O)C1CCCN(S(=O)(=O)c2cc(-c3cc(C)no3)ccc2OC)C1 (stereo unspecified) -3.56%
O=c1[nH]c2cc(Br)ccc2n2cccc12 -11.5%
Cc1ccc(S(=O)(=O)Nc2nc(N)n(-c3ccccc3)n2)cc1 -2.87%
CC(C)(C)OC(=O)N1CCC(c2c(C(=O)NCc3ccccn3)cnn2-c2ccc(F)cc2)CC1 7.78%
Cc1oc(-c2ccccc2)nc1Cn1c(SCc2cccc(C(F)(F)F)c2)nc2cccnc21 -31.8%
Cc1ccc(NC(=O)NC(C)c2c(-n3cccc3)sc(C)c2C)c(C)c1 (stereo unspecified) -21.7%
CCOC(=O)c1ccc(NC(=O)CSc2nc3c([nH]c4ccccc43)c(=O)n2C)cc1 -16.3%
CN(C(=O)c1ccc2c(c1)N(Cc1cccc(Cl)c1)C(=O)c1ccccc1S2=O)C1CCCCC1 (stereo unspecified) -9.49%
CCN(CC)c1ccc(NC(=O)CN2C(=O)c3cccnc3Oc3ccc(Cl)cc32)c(C)c1 -7.26%
COc1ccc(CNC(=O)CS(=O)Cc2nc(-c3cccc(C)c3)oc2C)cc1 (stereo unspecified) -17.1%
Cc1ccc(OCC(=O)OCc2cc(=O)n3nc(C4CC4)sc3n2)cc1C 5.46%
CC(=O)N1c2ccc(S(=O)(=O)N3CCCCCC3)cc2CC1C(=O)NCc1ccccc1C (stereo unspecified) -12.7%
CCCCS(=O)(=O)c1oc(-c2cccs2)nc1S(=O)(=O)c1ccccc1 -25.3%
COCCCNC(=O)c1ccc(NC(=O)c2nsc3ccccc23)cc1 -13.5%
CCCN1CCN(CCCNC(=O)c2cnn(-c3ccc(C)cc3)c2-n2cccc2)CC1 -10.7%
Cc1ccccc1C(=O)N1CCC(C(=O)Oc2ccc(C#N)cc2)CC1 3.04%
Cc1ccc(OCC(=O)Nc2ccc(Cl)c(-c3nc4ccccc4[nH]3)c2)cc1C -1.29%
Cc1cc(C)c2sc(NC(=O)c3ccc(S(=O)(=O)N4CCCC4)cc3)nc2c1 -22.5%
COc1ccc(-n2c(SC)nc3sc4c(c3c2=O)CCN(C(C)=O)C4)cc1 -26.9%
COc1ccc(N2CCN(C(=O)CSCc3nc(-c4ccccc4Cl)oc3C)CC2)cc1 -26.2%
COc1cc(OC)c(NC(=O)c2cnc(N3CCCC3)nc2C)cc1Cl -25.5%
COc1ccc(S(=O)(=O)NCC(c2ccc(N(C)C)cc2)N2CCc3ccccc32)cc1OC (stereo unspecified) -19.8%
COc1c(Cl)cc(C(=O)N(Cc2ccccc2F)C2CCS(=O)(=O)C2)cc1Cl (stereo unspecified) 0.438%
CCOC(=O)c1c(SCC(=O)Nc2cccc(C)c2C)nc(=O)[nH]c1C -6.81%
COc1ccc(C)cc1N(CC(=O)N1CCC(C)CC1)S(=O)(=O)c1ccc(C)cc1 -0.585%
O=C(CSc1nc(=O)n(Cc2cccnc2)c2c1CCC2)Nc1ccc(F)cc1F -30.9%
CCC1CCCCN1Cc1c(O)ccc2c(=O)c(Oc3ccccc3Cl)c(C(F)(F)F)oc12 (stereo unspecified) -28.3%
CCN(CC)CCNC(=O)Cn1ncc2c3ccccc3n(Cc3ccccc3C)c2c1=O -16.9%
CCc1ccc(NC(=O)c2cnc3c(-c4ccccc4)c(C)nn3c2C)cc1 -11.2%
CC(C)(C)c1ccc(C(=O)NCC(c2ccco2)S(=O)(=O)c2ccc(F)cc2)cc1 (stereo unspecified) -11.7%
COc1ccc(N2CCN(C3CCCCC3NS(=O)(=O)c3ccccc3)CC2)cc1 (stereo unspecified) -21.5%
O=C(O)c1ccc(Cn2c(SCc3ccc(F)cc3)nc3ccncc32)cc1 5.68%
Cc1ccc2c(=O)c(C(=O)c3ccc(F)cc3)cn(CC(=O)NC3CCCCC3)c2n1 2.13%
O=C(CSc1ncc(-c2ccccc2)[nH]1)Nc1ccc(F)cc1F -5.56%
CCn1c(=O)c2cc(C(=O)NCCc3ccc(Cl)cc3)sc2c2ccccc21 -21.3%
O=C(C1CCC(Cn2c(=O)c3sccc3n(Cc3ccccc3F)c2=O)CC1)N1CCCCC1 (stereo unspecified) -29.1%
COCCN(CCOC)S(=O)(=O)c1ccc(C(=O)Nc2nc3c(s2)CCc2ccccc2-3)cc1 -9.11%
CCOc1ccc(CNC(=O)c2cccc(Nc3nc4ccccc4n4nnnc34)c2)cc1OC -12.5%
CC1CCN(S(=O)(=O)c2ccc3c(c2)N(CC(=O)NCc2ccccc2Cl)C(=O)CO3)CC1 -20.5%
CCC(=O)N1c2ccccc2CC1C(=O)N1CCN(c2ccccc2)CC1 (stereo unspecified) -26.3%
CCCN1C(=O)C(O)(CC(=O)c2ccc(CC)cc2)c2cc(Br)ccc21 (stereo unspecified) -6.09%
CCN1CCC(N(Cc2ccc(F)cc2)C(=O)Nc2cc(C)ccc2C)CC1 -12.8%
COc1ccc(S(=O)(=O)Nc2cc3c(C(=O)OC(C)C)c(C)oc3c3ccccc23)cc1 -16%
Cc1ccc(C2CCN(C(=O)c3cnn(-c4ccccc4Cl)c3C3CCN(C(=O)OC(C)(C)C)CC3)C2)cc1 (stereo unspecified) -21.9%
CC1Cc2cc(S(=O)(=O)CCC(=O)Nc3ccc(F)c(Cl)c3)ccc2N1C(=O)C1CC1 (stereo unspecified) -4.08%
COCCn1c(N)c(NCc2ccccc2)c(=O)[nH]c1=O -19.4%
Cc1csc2nc(COC(=O)c3ccc(NC(=O)COc4ccccc4F)cc3)cc(=O)n12 -3.82%
CC(=O)Nc1cccc(NC(=O)CSc2cn(CC(=O)N3CCCC3)c3ccccc23)c1 18.7%
Cc1onc(-c2ccc(F)cc2F)c1C(=O)Nc1cccc(C(F)(F)F)c1 -20.1%
CCN(CC)c1ccc(C2C(C(N)=O)=C(C)Nc3nc(SCc4ccccc4)nn32)cc1 (stereo unspecified) -32.9%
O=C(CSc1nccn1C1CCCC1)Nc1cc(C(F)(F)F)ccc1Cl -20.3%
CCC(C)N1C(=O)S/C(=C/c2ccc(Sc3nc4ccccc4[nH]3)o2)C1=O (stereo unspecified) -9.54%
Fc1ccc(CN2CCc3nc(Nc4ccccc4)ncc3C2)cc1F -10.4%
Cc1ccc(-c2nc3ccccn3c2Nc2c(C)cccc2C)o1 -23.3%
COCCNC(=O)c1ccc2c(c1)N(Cc1cccc(Cl)c1)C(=O)c1ccccc1S2(=O)=O -7.22%
Cc1ccc(S(=O)(=O)N2CCCc3cc(NS(=O)(=O)c4cc(C)ccc4C)ccc32)cc1 -11.9%
Cc1ccc(O)c(NC(=O)c2cc(-c3ccc(F)cc3)no2)c1 -11.8%
Cc1cc(C)c(/C=C/c2onc(C)c2S(=O)(=O)N2CCC(C(=O)Nc3ccc(Cl)cc3C)CC2)c(C)c1 1.71%
O=C(CCn1ccc2cc(S(=O)(=O)N3CCCC3)ccc21)NCc1cccc(Cl)c1 -0.0195%
O=C(OCc1cc(=O)n2nc(C3CC3)sc2n1)c1ccccc1Cl -4.6%
O=C(CSc1nccn1-c1ccc(F)cc1)Nc1cccc2ccccc12 -23%
O=C(NCC(c1ccco1)S(=O)(=O)c1cccs1)c1ccc(F)cc1 (stereo unspecified) 5.88%
CCOC(=O)c1c(C)[nH]c(CCC(=O)Nc2ccc(OC)c(OC)c2)c1C -19%
CCN(c1ncnc2c1cnn2-c1ccc(C)cc1)C1CCCCC1 -6.68%
COc1ccc(-c2cn3c(n2)sc2cc(C(=O)Nc4ccc(F)cc4)ccc23)cc1 6.29%
CCCSc1ncc(Cl)c(C(=O)Nc2c(C(=O)Nc3ccccc3)oc3ccccc23)n1 -10.5%
O=C(CCn1c(=O)c2sccc2n(Cc2ccc(F)cc2)c1=O)NCc1ccc2c(c1)OCO2 -8.87%
CCC(=O)N1c2ccccc2CC1C(=O)N1CCN(c2ccccc2F)CC1 (stereo unspecified) -13.4%
COc1ccc(Cc2nc3ccc(C(=O)NCc4ccccc4Cl)cc3o2)cc1 -2.36%
COc1cccc(CNC(=O)C2CCN(S(=O)(=O)c3ccc4c(ccn4C)c3)CC2)c1 2.96%
Fc1ccc(Nc2nc(SCc3ccccc3Cl)nc3ccccc23)cc1 -24.2%
O=C(CCSCc1ccccc1F)N1CCN(c2ccc(Cl)cc2)CC1 -7.91%

Potency, active:
Cc1ccc(-c2nn(-c3ccccc3)cc2/C=C2\SC(=S)N(CCCCCC(=O)O)C2=O)o1 7.08 µM
CCOC(=O)c1c(C)[nH]c2c1-c1ccccc1C(=O)C2=O 1.26 µM
CN1/C(=C\C=C2\N=C(c3ccc(F)cc3)OC2=O)C(C)(C)c2ccccc21 28.2 µM
Cc1cc2nc3c(=O)n(Cc4ccccc4)c(=O)[nH]c3nc2cc1N 25.1 µM
CC1=CC2=NC(=O)/C(=C/c3coc4ccccc4c3=O)C(=N)N2O1 28.2 µM
COc1ccc(S(=O)(=O)/N=C2\C=C(NS(=O)(=O)c3ccccc3)C(=O)c3ccccc32)cc1 15.8 µM
CC1(OC(=O)C2CCCC2)C(=O)C=C2C=C(c3ccc(C#N)cc3)OC=C2C1=O (stereo unspecified) 31.6 µM
CCOC(=O)c1ccc(Nc2cc3ccccc3c(=O)[nH]2)cc1 17.8 µM
Brc1ccc(C2=CC(c3ccco3)n3ncnc3N2)cc1 (stereo unspecified) 31.6 µM
Oc1ccc(N=Cc2sc3ccccc3c2Cl)cc1 25.1 µM
O=C(/C=C(O)/C=C/c1ccc(O)cc1)/C=C/c1ccc(O)cc1 28.2 µM
NC1=CC(=O)C(=O)c2cccnc21 3.55 µM
Nc1ccc2nc3c(=O)[nH]c(=S)[nH]c3nc2c1 28.2 µM
Cc1ccc(S(=O)(=O)/N=C2\C=C(NS(=O)(=O)c3ccc(C)cc3)C(=O)c3ccccc32)cc1 20 µM
O=C(O)C(c1ccccc1)N1C(=O)/C(=C\c2ccc(-c3cccc(Cl)c3)o2)SC1=S (stereo unspecified) 35.5 µM
